# About 7,900 targets were measured; listed, in parts, are those with a hit and a random draw of the rest. About 0.6% of all pairs of compound and target were hits. Values without a mark were called inactive.
# Assays:
# Experiment in all cases: log2 fold change, soluble protein after heating vs DMSO (PISA); higher = thermal stabilisation; K562 cells, 10 uM, 30 min; active = over 0.2 and 3.5 SD of the protein, either way, in both replicates (recomputed)
# [1] = compound: CS(=O)(=O)c1ccc(-c2cnc(N)c(C(=O)Nc3ccccc3)n2)cc1
# Procedure, shortened: (§1)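 K562 cells at 2×10^6 cells/mL were exposed to 10 μM compound for 30 min, then aliquots were heated for 3 min across 48°C-58°C, pooled, and extracted in PBS containing 0.5% NP-40 at 4°C. The supernatant after 21,000xg for 90 min was taken as soluble protein and measured by TMTpro 16plex LC-MS/MS with channel sums equalised. Thermal stability is reported relative to control samples, with values from duplicates. Fold changes are given on a log2 scale.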
# crizotinib = compound: C[C@@H](Oc1cc(-c2cnn(C3CCNCC3)c2)cnc1N)c1c(Cl)ccc(F)c1Cl [crizotinib]
# Procedure, shortened: as §1
# [2] = compound: C[C@@H]1COCCN1C2=NC(=NC(=C2)C3(CC3)S(=O)(=O)C)C4=C5C=CNC5=CC=C4
# Procedure, shortened: as §1
# [3] = compound: C[C@H](C1=CC=C(C=C1)C(=O)NC2=C3C=CNC3=NC=C2)N
# Procedure, shortened: as §1
# duvelisib = compound: C[C@H](Nc1ncnc2nc[nH]c12)c1cc2cccc(Cl)c2c(=O)n1-c1ccccc1 [duvelisib]
# Procedure, shortened: as §1
# gandotinib = compound: Cc1cc(Nc2cc(CN3CCOCC3)c3nc(C)c(Cc4ccc(Cl)cc4F)n3n2)n[nH]1 [gandotinib]
# Procedure, shortened: as §1
# tozasertib = compound: Cc1cc(Nc2cc(N3CCN(C)CC3)nc(Sc3ccc(NC(=O)C4CC4)cc3)n2)n[nH]1 [tozasertib]
# Procedure, shortened: as §1
# [4] = compound: Cc1cc(SCc2sc(-c3ccc(C(F)(F)F)cc3)nc2C)ccc1OCC(=O)O
# Procedure, shortened: as §1
# doramapimod = compound: Cc1ccc(-n2nc(C(C)(C)C)cc2NC(=O)Nc2ccc(OCCN3CCOCC3)c3ccccc23)cc1 [doramapimod]
# Procedure, shortened: as §1
# ispinesib = compound: Cc1ccc(C(=O)N(CCCN)[C@@H](c2nc3cc(Cl)ccc3c(=O)n2Cc2ccccc2)C(C)C)cc1 [ispinesib]
# Procedure, shortened: as §1
# bafetinib = compound: Cc1ccc(NC(=O)c2ccc(CN3CC[C@H](N(C)C)C3)c(C(F)(F)F)c2)cc1Nc1nccc(-c2cncnc2)n1 [bafetinib]
# Procedure, shortened: as §1
# [5] = compound: Cc1cccc(CC(=O)N2CCc3c2ccc(-c2cn(C)c4ncnc(N)c24)c3F)n1
# Procedure, shortened: as §1
# nilotinib = compound: Cc1cn(-c2cc(NC(=O)c3ccc(C)c(Nc4nccc(-c5cccnc5)n4)c3)cc(C(F)(F)F)c2)cn1 [nilotinib]
# Procedure, shortened: as §1
# [6] = compound: Cc1nc(Nc2n[nH]c3c2CN(C(=O)N[C@H](CN(C)C)c2ccccc2)C3(C)C)c2sccc2n1
# Procedure, shortened: as §1
# dasatinib = compound: Cc1nc(Nc2ncc(C(=O)Nc3c(C)cccc3Cl)s2)cc(N2CCN(CCO)CC2)n1 [dasatinib]
# Procedure, shortened: as §1
# [7] = compound: Cc1ncc(-c2ccnc(Nc3ccc(S(C)(=O)=O)cc3)n2)n1C(C)C
# Procedure, shortened: as §1
# [8] = compound: Cn1cc(-c2ccc3c(c2)CCN3C(=O)Cc2cccc(C(F)(F)F)c2)c2c(N)ncnc21
# Procedure, shortened: as §1
# [9] = compound: Cn1cc(-c2ccc3nnc(C(F)(F)c4ccc5ncccc5c4)n3n2)cn1
# Procedure, shortened: as §1
# tipifarnib = compound: Cn1cncc1[C@@](N)(c1ccc(Cl)cc1)c1ccc2c(c1)c(-c1cccc(Cl)c1)cc(=O)n2C [tipifarnib]
# Procedure, shortened: as §1
# mubritinib = compound: FC(F)(F)c1ccc(/C=C/c2nc(COc3ccc(CCCCn4ccnn4)cc3)co2)cc1 [mubritinib]
# Procedure, shortened: as §1
# Chain of UniProt Q07820 (Q07820 whole entry, looked up): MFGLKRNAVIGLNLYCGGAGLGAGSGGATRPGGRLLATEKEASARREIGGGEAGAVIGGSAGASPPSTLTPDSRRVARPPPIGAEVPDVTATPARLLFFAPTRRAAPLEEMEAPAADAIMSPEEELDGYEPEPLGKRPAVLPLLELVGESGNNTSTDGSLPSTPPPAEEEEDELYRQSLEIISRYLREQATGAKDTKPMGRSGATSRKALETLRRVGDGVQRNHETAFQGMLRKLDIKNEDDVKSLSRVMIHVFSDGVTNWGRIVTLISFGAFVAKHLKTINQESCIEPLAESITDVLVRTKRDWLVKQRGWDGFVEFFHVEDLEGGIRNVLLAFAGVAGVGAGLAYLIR
# Chain of UniProt Q9H1H9 (Q9H1H9 whole entry, looked up): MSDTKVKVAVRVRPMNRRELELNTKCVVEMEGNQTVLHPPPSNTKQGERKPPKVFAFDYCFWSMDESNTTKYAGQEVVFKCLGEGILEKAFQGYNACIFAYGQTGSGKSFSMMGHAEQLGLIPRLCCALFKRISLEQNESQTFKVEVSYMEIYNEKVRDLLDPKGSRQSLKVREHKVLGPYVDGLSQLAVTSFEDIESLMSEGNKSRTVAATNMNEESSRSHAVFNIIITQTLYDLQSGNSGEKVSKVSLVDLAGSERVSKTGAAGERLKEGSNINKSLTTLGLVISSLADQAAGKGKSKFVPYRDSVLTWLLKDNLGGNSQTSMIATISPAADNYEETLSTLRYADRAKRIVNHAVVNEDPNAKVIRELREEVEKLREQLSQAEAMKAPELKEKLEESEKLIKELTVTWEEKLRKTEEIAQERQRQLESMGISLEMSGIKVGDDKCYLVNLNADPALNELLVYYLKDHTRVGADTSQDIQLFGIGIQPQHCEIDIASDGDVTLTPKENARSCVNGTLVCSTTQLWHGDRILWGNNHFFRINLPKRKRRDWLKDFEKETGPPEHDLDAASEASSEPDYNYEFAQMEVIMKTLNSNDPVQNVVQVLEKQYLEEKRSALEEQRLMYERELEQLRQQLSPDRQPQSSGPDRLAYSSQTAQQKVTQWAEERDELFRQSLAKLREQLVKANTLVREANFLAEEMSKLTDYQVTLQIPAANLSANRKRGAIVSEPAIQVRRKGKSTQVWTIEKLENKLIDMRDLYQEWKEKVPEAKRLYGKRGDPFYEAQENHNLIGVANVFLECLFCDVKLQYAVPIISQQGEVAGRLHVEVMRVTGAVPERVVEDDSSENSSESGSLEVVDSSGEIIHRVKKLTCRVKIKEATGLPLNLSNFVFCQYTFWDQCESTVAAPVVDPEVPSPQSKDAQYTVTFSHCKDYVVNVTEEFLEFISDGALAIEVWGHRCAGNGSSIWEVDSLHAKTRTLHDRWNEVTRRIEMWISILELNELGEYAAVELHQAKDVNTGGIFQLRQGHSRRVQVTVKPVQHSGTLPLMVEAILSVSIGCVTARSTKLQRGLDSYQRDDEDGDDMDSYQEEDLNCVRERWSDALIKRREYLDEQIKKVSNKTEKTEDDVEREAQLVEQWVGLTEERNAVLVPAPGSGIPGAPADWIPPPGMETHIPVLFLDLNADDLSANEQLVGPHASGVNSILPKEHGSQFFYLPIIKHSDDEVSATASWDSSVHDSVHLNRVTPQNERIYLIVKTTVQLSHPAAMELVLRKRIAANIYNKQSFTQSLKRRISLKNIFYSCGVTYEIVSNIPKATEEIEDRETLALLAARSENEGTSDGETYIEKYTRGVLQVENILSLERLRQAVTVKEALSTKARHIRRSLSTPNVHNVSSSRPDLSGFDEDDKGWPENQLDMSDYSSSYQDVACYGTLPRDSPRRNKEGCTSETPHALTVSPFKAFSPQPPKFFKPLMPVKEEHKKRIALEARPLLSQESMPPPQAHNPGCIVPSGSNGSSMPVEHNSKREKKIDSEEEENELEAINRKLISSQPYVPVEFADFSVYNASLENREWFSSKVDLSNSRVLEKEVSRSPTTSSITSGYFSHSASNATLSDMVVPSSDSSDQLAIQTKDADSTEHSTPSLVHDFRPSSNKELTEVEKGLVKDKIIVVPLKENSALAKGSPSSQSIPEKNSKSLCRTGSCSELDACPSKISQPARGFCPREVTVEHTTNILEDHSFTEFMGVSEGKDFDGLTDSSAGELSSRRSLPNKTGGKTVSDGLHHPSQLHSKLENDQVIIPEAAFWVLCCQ
# Chain of UniProt Q7Z4S6 (Q7Z4S6 whole entry, looked up): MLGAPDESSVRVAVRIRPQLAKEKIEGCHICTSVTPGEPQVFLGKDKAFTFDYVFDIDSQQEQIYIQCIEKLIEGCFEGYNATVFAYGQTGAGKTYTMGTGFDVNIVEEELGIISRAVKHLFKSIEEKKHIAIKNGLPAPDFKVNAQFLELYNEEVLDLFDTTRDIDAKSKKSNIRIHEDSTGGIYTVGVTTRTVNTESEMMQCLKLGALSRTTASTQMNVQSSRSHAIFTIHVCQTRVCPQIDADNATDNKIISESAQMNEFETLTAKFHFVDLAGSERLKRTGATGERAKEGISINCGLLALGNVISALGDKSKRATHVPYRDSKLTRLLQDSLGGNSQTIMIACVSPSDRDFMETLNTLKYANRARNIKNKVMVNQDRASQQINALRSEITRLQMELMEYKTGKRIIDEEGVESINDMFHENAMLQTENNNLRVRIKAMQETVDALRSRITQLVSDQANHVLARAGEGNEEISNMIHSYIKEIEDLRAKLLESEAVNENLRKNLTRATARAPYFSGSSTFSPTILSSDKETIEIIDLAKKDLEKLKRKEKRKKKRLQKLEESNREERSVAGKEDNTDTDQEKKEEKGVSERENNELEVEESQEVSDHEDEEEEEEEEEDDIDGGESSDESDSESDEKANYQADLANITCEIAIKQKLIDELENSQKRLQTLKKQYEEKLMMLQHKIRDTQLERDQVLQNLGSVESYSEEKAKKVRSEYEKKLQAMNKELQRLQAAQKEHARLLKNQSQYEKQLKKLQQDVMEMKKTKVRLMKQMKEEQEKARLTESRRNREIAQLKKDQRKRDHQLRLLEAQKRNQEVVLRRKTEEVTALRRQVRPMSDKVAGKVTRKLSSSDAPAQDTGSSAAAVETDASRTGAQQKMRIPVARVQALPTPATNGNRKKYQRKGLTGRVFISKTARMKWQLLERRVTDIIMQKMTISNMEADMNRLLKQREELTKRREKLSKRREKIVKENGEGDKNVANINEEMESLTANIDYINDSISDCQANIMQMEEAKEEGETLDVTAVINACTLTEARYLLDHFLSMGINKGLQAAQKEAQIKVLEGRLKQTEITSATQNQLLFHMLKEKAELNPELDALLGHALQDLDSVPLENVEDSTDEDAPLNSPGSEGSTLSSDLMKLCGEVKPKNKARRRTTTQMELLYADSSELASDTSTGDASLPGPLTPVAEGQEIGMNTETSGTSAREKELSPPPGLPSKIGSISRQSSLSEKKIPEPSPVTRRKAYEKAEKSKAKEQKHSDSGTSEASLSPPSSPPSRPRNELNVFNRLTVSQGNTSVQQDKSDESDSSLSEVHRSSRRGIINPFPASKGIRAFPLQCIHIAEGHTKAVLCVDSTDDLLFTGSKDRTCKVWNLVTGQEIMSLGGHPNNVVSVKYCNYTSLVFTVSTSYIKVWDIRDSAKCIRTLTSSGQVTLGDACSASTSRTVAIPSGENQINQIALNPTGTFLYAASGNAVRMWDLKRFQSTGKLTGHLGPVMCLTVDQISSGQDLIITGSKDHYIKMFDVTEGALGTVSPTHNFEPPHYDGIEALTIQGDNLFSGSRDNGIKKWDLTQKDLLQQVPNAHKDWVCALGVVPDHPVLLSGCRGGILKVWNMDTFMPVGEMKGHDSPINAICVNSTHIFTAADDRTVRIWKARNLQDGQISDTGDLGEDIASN
# Chain of UniProt P49006 (P49006 whole entry, looked up): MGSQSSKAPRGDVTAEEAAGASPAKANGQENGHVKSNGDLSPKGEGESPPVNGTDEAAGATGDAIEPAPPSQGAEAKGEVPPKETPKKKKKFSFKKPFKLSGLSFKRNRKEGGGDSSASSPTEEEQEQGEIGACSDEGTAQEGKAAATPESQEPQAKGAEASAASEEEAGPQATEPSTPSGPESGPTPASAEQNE
# Chain of UniProt O95373 (O95373 whole entry, looked up): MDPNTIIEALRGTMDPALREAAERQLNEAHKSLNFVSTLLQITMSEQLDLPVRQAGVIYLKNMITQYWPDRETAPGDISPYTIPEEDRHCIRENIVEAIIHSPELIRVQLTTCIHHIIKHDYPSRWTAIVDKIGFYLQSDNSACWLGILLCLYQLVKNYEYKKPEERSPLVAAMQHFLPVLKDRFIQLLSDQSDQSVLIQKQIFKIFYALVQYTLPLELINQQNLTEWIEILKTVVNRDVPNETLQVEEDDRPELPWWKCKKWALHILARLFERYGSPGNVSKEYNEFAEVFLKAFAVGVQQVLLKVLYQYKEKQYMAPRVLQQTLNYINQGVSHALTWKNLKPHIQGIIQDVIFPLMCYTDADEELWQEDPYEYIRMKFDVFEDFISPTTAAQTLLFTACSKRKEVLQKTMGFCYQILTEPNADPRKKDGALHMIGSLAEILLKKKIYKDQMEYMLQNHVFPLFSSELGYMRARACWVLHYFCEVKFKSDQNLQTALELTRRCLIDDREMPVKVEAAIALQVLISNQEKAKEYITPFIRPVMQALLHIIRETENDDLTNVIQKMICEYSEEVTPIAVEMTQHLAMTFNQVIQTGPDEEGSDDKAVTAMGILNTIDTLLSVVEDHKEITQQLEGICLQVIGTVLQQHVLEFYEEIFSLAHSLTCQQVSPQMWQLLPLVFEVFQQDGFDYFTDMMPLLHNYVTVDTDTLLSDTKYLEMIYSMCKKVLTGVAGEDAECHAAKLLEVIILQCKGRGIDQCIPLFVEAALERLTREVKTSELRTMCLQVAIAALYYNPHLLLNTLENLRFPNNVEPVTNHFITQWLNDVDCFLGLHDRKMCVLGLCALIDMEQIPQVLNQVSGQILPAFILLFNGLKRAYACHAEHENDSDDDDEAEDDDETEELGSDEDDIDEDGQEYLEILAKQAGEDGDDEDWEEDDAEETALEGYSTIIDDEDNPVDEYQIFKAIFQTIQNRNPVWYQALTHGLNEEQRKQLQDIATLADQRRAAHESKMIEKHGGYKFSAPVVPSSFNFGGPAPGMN
Target,log2 fold change [1],log2 fold change (crizotinib),log2 fold change [2],log2 fold change [3],log2 fold change (duvelisib),log2 fold change (gandotinib),log2 fold change (tozasertib),log2 fold change [4],log2 fold change (doramapimod),log2 fold change (ispinesib),log2 fold change (bafetinib),log2 fold change [5],log2 fold change (nilotinib),log2 fold change [6],log2 fold change (dasatinib),log2 fold change [7],log2 fold change [8],log2 fold change [9],log2 fold change (tipifarnib),log2 fold change (mubritinib)
IRF3 (UniProt Q14653),-0.146,0.007,0.056,-0.027,0.067,-0.068,0.039,0.053,-0.038,0.022,0.033,0.023,0.066,-0.191,-0.1,-0.04,0.106,0.005,-0.023,0.039
LMNB2 (UniProt Q03252),0.007,0.039,0.179,0.079,0.072,-0.003,0.03,0.033,0.019,0.016,-0.067,-0.078,0.022,-0.077,0.101,-0.158,0.015,-0.007,0.166,-0.043
KIF21A isoform 4 (UniProt Q7Z4S6),0.092,-0.039,0.027,0.207,0.055,-0.001,0.021,0.044,0.047,-0.153,0.051,0.079,-0.104,0.083,-0.193,0.037,-0.066,-0.073,-0.039,0.11
MED1 (UniProt Q15648),0.011,0.014,0.043,0.04,-0.044,-0.025,-0.031,-0.05,0.11,-0.078,0.016,-0.018,0.057,0,0.037,-0.217 (active),-0.064,-0.089,0.069,0.004
MFN1 (UniProt Q8IWA4),0.031,-0.026,0.027,-0.063,0.037,0.025,-0.063,0.039,0.02,-0.207,-0.114,-0.034,-0.005,-0.05,-0.054,0.02,0.032,-0.019,0.123,-0.01
LUC7L (UniProt Q9NQ29),-0.009,-0.028,-0.033,-0.001,-0.042,0.199,0.06,0.033,0.029,-0.007,0.057,-0.046,0.049,-1.71 (active),0.062,0.109,-0.095,-0.054,0.049,-0.099
IPO7 (UniProt O95373),-0.011,-0.138,0.042,-0.07,0.029,-0.185,0.102,0.073,-0.054,-0.077,-0.018,0.035,-0.058,-0.044,-0.074,-0.091,-0.018,0.008,-0.126,0.079
MIEN1 (UniProt Q9BRT3),0.03,0.152,0.314 (active),-0.193,0.208,0.026,0.12,0.032,0.029,0.235,0.023,-0.013,-0.029,-0.037,-0.041,-0.08,0.08,0.139,0.083,0.018
KIF13A (UniProt Q9H1H9),0.018,0.058,0.112,0.072,0.034,-0.384 (active),0.065,-0.009,-0.011,-0.003,-0.033,-0.095,0.012,-0.01,-0.044,0.008,0.029,-0.032,-0.014,0.024
LMNB1 (UniProt P20700),-0.01,0.038,0.108,-0.172,-0.018,-0.03,0.096,-0.022,-0.003,0.041,-0.089,-0.004,0.037,-0.11,0.092,-0.117,-0.059,-0.074,0.105,-0.069
MAP3K7 (UniProt O43318),0.093,-0.193,-0.035,0.135,0.08,-0.036,-0.011,0.118,-0.001,-0.029,0.029,0.085,-0.105,-0.028,-0.038,0.059,-0.095,-0.026,-0.064,0.046
LYPLA2 (UniProt O95372),-0.028,0.005,0.299,-0.08,0.189,-0.094,0.056,0.066,0.016,0.172,0.139,0.007,0.13,-0.042,0,-0.026,0.175,0.298,-0.054,0.013
MIEF1 (UniProt L0R8F8),-0.023,0.068,-0.067,-0.065,0.151,-0.062,0.023,-0.025,-0.04,-0.03,-0.077,-0.001,-0.1,0.067,0.001,-0.093,0.022,-0.053,-0.03,-0.039
MDC1 (UniProt Q14676),-0.053,-0.109,0.041,0.107,-0.057,0.423,-0.154,-0.031,0.178,-0.217,-0.1,-0.269,0.037,0.02,0.398,-0.191,-0.031,-0.043,0.058,-0.038
MCL1 (UniProt Q07820),-0.079,0.043,-0.158,-0.006,0.052,0.042,-0.056,0.01,0.109,-0.441,-0.181,-0.017,0.015,-0.053,0.068,-0.079,-0.021,-0.158,0.109,0.001
MARCKSL1 (UniProt P49006),0.032,0.09,-0.006,-0.094,0.025,-0.006,-0.033,-0.074,-0.047,0.071,0.04,-0.087,0.003,0.014,0.062,0.009,-0.008,-0.004,0.034,0.005

# Source: the supplement of paper PMC10849652
